A selection: hits, their analogues and other compounds. The true share with any hit is near 4%.
Beta apoptosis – beta cell apoptosis inhibition | INS-1E cytokine-induced death, ATP luminescence, 48 h; percent of positive-control rescue, neutral wells zero | AID 435005 | actives 0.8% (n = 300,000) | protection from apoptosis, % (concentration not given with the values);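 active = Every replicate reaches about 75%, or at least half do and their mean reaches it too, limit read from the data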;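 note: 0% = cytokine-treated negative control wells and 100% = positive control rescue; higher means more ATP so stronger rescue from cytokine killing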
Gli-Sufu antag – Gli-Sufu pathway antagonism. AID 588413. Sufu-KO-LIGHT fibroblasts, Gli luciferase reporter luminescence. actives 0.74% (n = 340,000). inhibition, % at 5 µM;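 active = inhibition above about 55%, limit read from the data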;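 note: 0% = DMSO-treated cells and 100% = wells with medium but no cells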
Jurkat NFkB inh – lowers PMA/ionomycin-induced NF-kB signal in Jurkat cells; PMA/ionomycin-induced NF-kB luciferase reporter, luminescence; inhibition, % at 4 µM; actives 0.53% (n = 330,000); AID 435003; in the data active = inhibition above about 50%
697 NFkB inh – inhibitors of the PMA/ionomycin-induced NF-kB reporter in 697 B cells; 697 B-cell NF-kB luciferase reporter, 16 h; inhibition, % at 4 µM; actives 0.33% (n = 330,000); AID 435022; in the data active = inhibition above about 35%
Mdm2 MdmX PPI – inhibitors of human Mdm2/MdmX interaction. O15151+Q00987. SaOS-2 split-luciferase Mdm2/MdmX complementation, luminescence. inhibition, % at 8 µM. actives 3% (n = 330,000). AID 485346;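 active = inhibition of at least 50% at 8 µM in the primary screen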
Mdm2 MdmX conf – human Mdm2/MdmX binding inhibition, confirmed. shares compounds with Mdm2 MdmX PPI. actives 55% (n = 10,000). inhibition, % at 8 µM. luminescent assay; in the data active = inhibition above about 40%
Full FLuc ctr – full-length luciferase inhibition in Mdm2/MdmX counter-screen; shares compounds with Mdm2 MdmX PPI; SaOS-2 full-length luciferase counterscreen, luminescence; inhibition, % at 8 µM; actives 77% (n = 6,200); AID 504607;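 active = mean inhibition at 8 µM reaching about 37%, which flags the compound as non-specific, limit read from the data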;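 note: p53-null SaOS-2 cells with luciferase driven by a doxycycline-inducible promoter; compound on cells about two nights before reading with doxycycline added after day one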
* hit, by the source's call; . = not tested or not shown.

SMILES | Beta apoptosis | Gli-Sufu antag | Jurkat NFkB inh | 697 NFkB inh | Mdm2 MdmX PPI | Mdm2 MdmX conf | Full FLuc ctr
Cc1sc2ncnc(N3CCC(C(=O)Nc4ccccc4C(C)(C)C)CC3)c2c1C | 3 | 28 | 21 | -31 | 51* | 60* | 28
Cc1ccc(/C(N)=N/OC(=O)c2ccco2)cc1 | 6 | -102 | -114 | -213 | -95 | . | .
COc1ccc(OC)c(NC(=O)C(=O)NNC(=O)C23CC4CC(CC(C4)C2)C3)c1 | 19 | 3 | 4 | 23 | 22 | . | .
O=C(COC(=O)c1nc(Cl)c(Cl)c(Cl)c1Cl)c1ccc[nH]1 | . | -5 | 0 | -2 | 73* | 32 | .
O=C(CCCSc1nc(-c2ccco2)cc(C(F)(F)F)n1)Nc1ccc2c(c1)OCO2 | 3 | 2 | 11 | 21 | 24 | . | .
O=C(/C=C/Nc1ccccc1Br)c1ccccn1 | 25 | -75 | 42 | -28 | 75* | 76* | 24
Cc1ccc(-c2nn(-c3ccccc3)cc2/C=C(\C#N)C(=O)NCc2ccccc2)cc1 | -2 | -12 | -8 | -14 | 75* | 44* | 85*
Cc1cc(C)cc(C(=O)NCC(=O)OCC(=O)NC2CC2)c1 | -1 | 0 | -8 | 16 | 19 | . | .
CC1CCCC(C)N1C(=O)CSc1ncccn1 (centres undefined) | -3 | 28 | 6 | 14 | -12 | . | .
Cc1ccccc1C(=O)N1CCC(C(=O)Nc2sccc2C(N)=O)CC1 | -8 | 2 | 15 | -12 | 2 | . | .
CC(=O)Oc1ccc(C(=O)Nc2cccc(C(=O)c3cccc(NC(=O)c4ccc(OC(C)=O)cc4)c3)c2)cc1 | 3 | -7 | -5 | -16 | 79* | 37 | 86*
O=C(N/N=C/c1cc([N+](=O)[O-])ccc1O)c1cccc2ccccc12 | 102* | . | -2 | -61 | 62* | 68* | 43*
C=C(C)C1Cc2c(C)nn(-c3nc(C)cc(C)n3)c2C1 (centres undefined) | 23 | 5 | 3 | -46 | 55* | 9 | .
Cc1cc(C)nc(NC(=S)Nc2ccc(Br)cc2Cl)c1 | -1 | -2 | -5 | -4 | 51* | -6 | .
COc1ccccc1N1CCN(Cc2c[nH]c3ccccc23)CC1 | . | 5 | 13 | 14 | 11 | . | .
O=C(Nc1nc2ccccc2s1)C1CCN(S(=O)(=O)c2cc([N+](=O)[O-])ccc2Cl)CC1 | 81* | 39 | 28 | 0 | 96* | 87* | 38*
O=C(CSc1nc2c(oc3ccccc32)c(=O)n1CC1CCCO1)NCc1ccc(F)cc1 (centres undefined) | . | 5 | 9 | 2 | 0 | . | .
COC(=O)c1c(NC(=O)Cc2cccs2)sc(C(=O)NC2CCCCC2)c1C | -2 | -58 | -29 | 4 | 55* | 1 | .
CCOC(=O)[C@@H]1[C@H]2COc3cc(OC)ccc3[C@H]2N2C(=O)N(c3ccc(C(F)(F)F)cc3)C(=O)[C@]12C | 108* | 1 | 7 | -16 | 91* | 18 | .
Cc1cc(C)nc(SCc2ccc(C(=O)N/N=C/c3ccco3)cc2)n1 | -4 | -9 | 3 | 1 | 24 | . | .
CC(C)C1=CC2=CCC3C(C)(C(=O)O)CCCC3(C)C2CC1 (centres undefined) (tested in a mixture with another compound) | -4 | . | -18 | -22 | 44 | . | .
C[C@@]12C(=O)Nc3ccc(F)cc3C(=O)N1[C@H]1c3cc(Cl)ccc3OC[C@@H]1[C@@H]2c1ccccc1 | 16 | -2 | 10 | -12 | 56* | 34 | .
COC(=O)N1C(=O)[C@@](CC(C)C)(c2ccccc2)N1C(=O)OC | -11 | . | -12 | 2 | 51* | 14 | .
CCCCn1nc(C(=O)Nc2ccccc2N2CCCC2)c2ccccc2c1=O | 21 | 4 | -9 | -32 | -20 | . | .
CC(C)C1C(C#N)=C(N)Oc2n[nH]c(-c3ccc4ccccc4c3)c21 (centres undefined) | 11 | -2 | 36 | -93 | 57* | 63* | 50*
SMILES | Beta apoptosis | Gli-Sufu antag | Jurkat NFkB inh | 697 NFkB inh | Mdm2 MdmX PPI | Mdm2 MdmX conf | Full FLuc ctr
CCOC(=O)CSc1nc2cc(C(=O)NCc3ccco3)ccc2c(=O)n1C1CCCCC1 | -5 | -5 | 2 | -4 | -37 | . | .
C=CCN(c1ccccc1)S(=O)(=O)c1ccc2c(c1)N(C(C)=O)CCO2 | 0 | -4 | 10 | 7 | -14 | . | .
Cc1cccc(C)c1-c1ccc(CN2C(CC(C)C)C(=O)N(Cc3cn(CC4CCCCC4)nn3)CCS2(=O)=O)cc1 (centres undefined) | . | 5 | . | . | . | . | .
COc1ccc(-c2csc3nc(-c4ccccc4OC)oc(=O)c23)cc1 | 9 | -3 | 3 | -42 | 59* | 24 | .
COc1cc(/C=N/n2cnc3c(sc4nc(C)cc(C)c43)c2=O)ccc1O | 4 | -5 | -9 | -14 | 33 | . | .
CCOC(=O)c1c(NC(=O)COC(=O)c2nccnc2N)sc(C(=O)N(C)C)c1C | -6 | 2 | 4 | 19 | 2 | . | .
CCn1c(=O)c([N+](=O)[O-])c(Cl)c2ccccc21 | 77* | 2 | -2 | 0 | 99* | 97* | 55*
COc1ccc(-n2ncc3c(N4CCN(Cc5ccccc5)CC4)ncnc32)cc1 | 5 | -5 | 26 | 5 | 85* | 64* | 77*
N=c1c(S(=O)(=O)c2ccccc2)cc2c(=O)n3ccccc3nc2n1Cc1ccco1 | -21 | 2 | -6 | 5 | 26 | . | .
CC(OC(=O)c1ccc(S(=O)(=O)N2CCCCC2)cc1)C(=O)Nc1ccc(C(N)=O)cc1 (centres undefined) | . | 3 | 19 | -2 | 54* | -16 | .
O=C(CCl)N(c1ccccc1)C1CCS(=O)(=O)C1 (centres undefined) | -4 | -3 | 8 | 6 | 99* | 93* | 55*
Cc1sc(NC(=O)c2cc(-c3ccc(Cl)cc3)nc3ccccc23)c(C(N)=O)c1C | 57 | 15 | 6 | 3 | 73* | 40 | 76*
CC(C)(C)[C@@H]1COC(=O)[C@@H](NC(=O)OCC2c3ccccc3-c3ccccc32)C/C=C\C[C@@H](CC(=O)NCCO)C(=O)N1 | 7 | 27 | 0 | 20 | -9 | . | .
COc1ccc(CCNC(=O)COc2nncc3ccccc23)cc1 | -7 | -13 | -1 | 12 | 5 | . | .
COc1cc(C(=O)Nc2ccc(-c3nc4cc(C)ccc4o3)c(O)c2)cc(OC)c1OC | 28 | 9 | 13 | -55 | 74* | 52* | 41*
CN(C)S(=O)(=O)c1ccc(Cl)c(C(=O)OCC(=O)NNC(=O)c2cccs2)c1 | . | 3 | 16 | 18 | 31 | . | .
Cc1oc2cc(O)cc(C)c2c(=O)c1-c1cnn(-c2ccccc2)c1 | 5 | 4 | 17 | 16 | 58* | 24 | .

Screening results: PubChem, several laboratories
